PostGolgi ctrl: growth inhibition of yeast control strain, primary screen, counter-screen for post-Golgi transport modulator project | efflux-deficient yeast background strain, growth absorbance A615, 16 h | actives 5% (n = 98,000) | inhibition, % at 10 µM
CYP2C19 activ: human CYP2C19 activators, primary screen, biochemical, luminescence | Cytochrome P450 2C19 (Homo sapiens), P33261 | recombinant CYP2C19, luciferin-H EGE luminescence; active compounds read high; 0 = fully inhibited enzyme, 1 = untreated enzyme | activation factor at 5 µM | 96,000 tested, under 10 active;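 active = activation factor of at least 2 at 5 µM in the primary screen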;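 also: 0 = wells with 2.5 mM tranylcypromine and 1 = vehicle-only wells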
Target sequence (P33261 whole entry, looked up): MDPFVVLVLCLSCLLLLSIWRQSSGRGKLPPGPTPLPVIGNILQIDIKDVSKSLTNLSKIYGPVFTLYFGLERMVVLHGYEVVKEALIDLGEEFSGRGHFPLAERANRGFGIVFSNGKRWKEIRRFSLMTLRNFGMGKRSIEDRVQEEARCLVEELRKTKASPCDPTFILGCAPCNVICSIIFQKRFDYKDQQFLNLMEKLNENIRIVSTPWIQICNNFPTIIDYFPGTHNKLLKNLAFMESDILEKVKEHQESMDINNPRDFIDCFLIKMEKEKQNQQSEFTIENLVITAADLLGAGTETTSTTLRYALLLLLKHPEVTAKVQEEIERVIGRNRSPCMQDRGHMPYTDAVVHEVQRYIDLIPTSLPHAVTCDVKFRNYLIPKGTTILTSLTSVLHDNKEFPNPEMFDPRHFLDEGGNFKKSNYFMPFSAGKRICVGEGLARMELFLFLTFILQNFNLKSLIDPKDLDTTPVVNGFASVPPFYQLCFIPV
PostGolgi yeast: phenotypic screen on post-Golgi transport, primary screen | post-Golgi transport phenotypic cell assay | inhibition, % at 10 µM | actives 0.9% (n = 98,000);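 also: yeast cells grown in 1536-well plates; yeast grown about 18 h at 30C before absorbance read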
CYP2C9 act: human CYP2C9 activators, primary screen, biochemical, luminescence. Cytochrome P450 2C9 (Homo sapiens), P11712. recombinant CYP2C9, luciferin-H conversion; active compounds read high; factor 1 = untreated enzyme, 0 = blocked. activation factor at 5 µM. actives 1.4% (n = 96,000). AID 1024, 2008;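 active = activation factor of 2 or more for CYP2C9 at a 5 µM dose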;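 also: 0 = sulfaphenazole-blocked wells and 1 = vehicle-only wells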
CYP2C9 inh: blockers of cytochrome P450 2C9 activity – biochemical, luminescence, ADME assay, primary screen; AID 777, 2007; actives 20% (n = 96,000); P11712; CYP2C9 Supersomes, luciferin-H conversion; inhibition, % at 5 µM;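 active = blocking of liver enzyme CYP2C9 beyond about 50% at 5 µM, limit read from the data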
CYP2C19 inh: blockers of cytochrome P450 2C19 activity – biochemical, luminescence, ADME assay, primary screen; P33261; CYP2C19 Supersomes, luciferin-H EGE luminescence, 30 min; inhibition, % at 5 µM; actives 21% (n = 96,000); AID 778, 2007;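 active = CYP2C19 inhibition above a set limit at 5 µM in the primary screen, cut at about 50% in these data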;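 also: plate controls were negative control wells for no effect and 2.5 mM tranylcypromine positive control for full effect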
* hit, by the source's call; · = no result given. This is a sample that favours compounds with a hit; in the whole collection about 32% have one here. Rule as the data show it, unless noted: active = inhibition above about 30%; inactive = the rest.

SMILES | PostGolgi ctrl | CYP2C19 activ | PostGolgi yeast | CYP2C9 act | CYP2C9 inh | CYP2C19 inh
Cc1oc(C(=O)O)cc1COc1cccc2cccnc12 | -1.4 | 1 | 7.8 | 1.2 | -16.1 | -0.5
Cc1nnc(NC(=O)CSc2nnc3scc(-c4ccc(C)c(C)c4)n23)s1 | -2.5 | 0.9 | 16.4 | 0.7 | 33.1 | 8.9
C=CCn1c(SCc2cccnc2)nnc1-c1ccncc1 | 16.1 | 0.8 | -3.5 | 1 | 3.6 | 23.1
COc1cc2cc(C(c3nnnn3C3CCCCC3)N(C)C3CCCCC3)c(=O)[nH]c2cc1OC (configuration not stated) | 16.9 | 0.4 | -5.4 | 0.5 | 50.5* | 62.4*
Cc1cc(C(F)(F)F)c2c(N)c(C(=O)Nc3cc(C)on3)sc2n1 | -1.6 | 1 | 8.2 | 0.9 | 10.7 | 4.5
COCc1cc(C)nc(Nc2ccc(C)cc2C)c1C#N | -0.3 | 1.1 | 2.6 | 1.2 | -19.9 | -13.0
CN(C)c1cccc(C(=O)Nc2ccc(N3CCOCC3)cc2)c1 | -3.3 | 1 | 7.8 | 1.8 | -81.0 | 2.4
Nc1cc(N)c(OCC(F)(F)F)cc1OCC(F)(F)F | -1.9 | 0.3 | 30.3* | 0.5 | 54.9* | 74.5*
CCOc1ccc(-n2nnc3c(=O)n(CC(=O)c4ccccc4)cnc32)cc1 | · | 1 | · | 0.8 | 15.4 | 2.3
CCN(CC)C(=O)c1sc2nc(-c3ccncc3)[nH]c(=O)c2c1C | 7.0 | 0.4 | 4.0 | 0.8 | 20.8 | 62.8*
CC(C)c1ccc(OCC(=O)NCc2ccco2)cc1 | 9.9 | 0.1 | 6.8 | 0.3 | 74.5* | 90.3*
O=C(Nc1cc(C(F)(F)F)ccc1-n1cncn1)c1ccc(Br)cc1 | 2.3 | 0.8 | -1.3 | 0.9 | 9.5 | 24.2
CC(=O)N1CCc2cc(S(=O)(=O)NCCC(=O)Nc3ccc4c(c3)OCCO4)ccc21 | -0.6 | 1 | 6.0 | 0.6 | 36.6 | 1.8
C=CCSC1=C(C#N)C(c2ccccc2C)CC(=O)N1 (configuration not stated) | 3.2 | 0.8 | -0.3 | 0.8 | 25.0 | 24.5
CCCOC(=O)NC(CC)COC(=O)Nc1cc(C)ccc1C (configuration not stated) | 33.0* | 0.3 | 1.9 | 0.8 | 24.6 | 69.9*
O=C(CN1C(=O)CSc2ccccc21)Nc1ccc2c(c1)OCCO2 | 0.1 | 0.7 | 1.7 | 2.2* | -118.5 | 29.6
O=S(=O)(Nc1ccc2c(c1)nc1n2CCOC1)c1ccc(Cl)cc1 | 2.4 | 0.5 | 2.5 | 0.3 | 73.1* | 48.6
Cc1cc(C)n(C2=NS(=O)(=O)c3ccccc32)n1 | 4.5 | 1.1 | 7.0 | 1.2 | -17.4 | -6.2
O=c1cc(-c2ccccc2)nc2nc(-c3ccccc3)[nH]n12 | 7.1 | 1 | -2.3 | 0.4 | 58.8* | -0.6
CCC(C)(C)NC(=O)CN(C(=O)CNS(=O)(=O)c1ccccc1)c1ccccc1 | 2.1 | 0.9 | -5.3 | 1 | -2.3 | 9.5
Cc1ccnc(N/C=C(\C#N)c2nc(-c3cccc(Br)c3)cs2)c1 | 8.4 | 0.7 | 5.9 | 0.7 | 31.1 | 32.6
COc1cccc(CNC(=O)c2ccc3nc[nH]c3c2)c1 | -11.8 | 0.6 | 2.4 | 1.1 | -8.4 | 38.1
Cc1ccc2c(c1)C(=O)CCN2 | -1.7 | 1 | -5.6 | 1.1 | -14.1 | -0.4
Cc1ccc(CNC(=O)CS(=O)(=O)CC(=O)O)cc1 | 17.1 | 0.9 | 20.3 | 0.9 | 6.5 | 7.2
Cn1c(SCC(=O)NC2CC2)nnc1C(F)(F)F | 0.3 | 1 | 14.6 | 1.1 | -8.2 | 2.3
SMILES | PostGolgi ctrl | CYP2C19 activ | PostGolgi yeast | CYP2C9 act | CYP2C9 inh | CYP2C19 inh
Cc1c(C(=O)O)oc2ccc(S(=O)(=O)N3CC(C)CC(C)C3)cc12 (configuration not stated) | 4.8 | 1 | 1.1 | 0.7 | 30.5 | -0.7
Cc1cccc(C)c1NC(=O)N1CCC(n2c(=O)[nH]c3ccccc32)CC1 | 33.1* | 0.9 | -7.5 | 1 | 3.3 | 8.2
O=C(NC1CCCCCCC1)c1cnccn1 | -3.4 | 0.4 | 3.8 | 0.9 | 5.6 | 63.3*
CCOc1ccc(OCC)c(NC(=O)CN2CCN(c3ccc(C)cc3C)CC2)c1 | 21.4 | · | -4.0 | · | · | ·
COc1ccc2c(c1)c(CCN1C(=O)c3ccccc3C1=O)cn2C(=O)c1ccco1 | -0.3 | 0.9 | -0.5 | 0.8 | 18.0 | 13.8
COc1ccc(S(=O)(=O)N2Cc3ccccc3CC2C(=O)Nc2nccs2)cc1OC (configuration not stated) | 5.1 | 0.1 | 1.9 | 0.3 | 69.0* | 86.4*
O=C(CSc1nc2c([nH]c3ccccc32)c(=O)n1-c1ccccc1)N1CCOCC1 | 7.7 | 1 | 7.8 | 0.8 | 18.4 | -3.6
O=c1nc(NCc2ccccc2Cl)cn[nH]1 | -2.0 | 1 | 7.6 | 1.1 | -11.9 | -2.7
O=C(N/N=C/c1cccc(F)c1)c1csc2c1CCCC2 | 50.1* | 0.9 | -8.0 | 1.5 | -48.2 | 13.5
Cc1cc2c(cc1C)-c1nnnn1C(C)(C)C2 | 4.9 | 0.4 | 2.0 | 1 | 3.9 | 59.4*
CN1CCCC(OC(=O)CCCC(=O)OC2CCCN(C)C2)C1 (configuration not stated) | -6.4 | 0.9 | -1.6 | 0.8 | 20.1 | 12.9
CCOc1ccc(N2C(=O)CC(N)C2=O)cc1 (configuration not stated) | 8.8 | · | 10.8 | · | · | ·
CCOC(=O)N1CCN(c2nnnn2-c2ccccc2)CC1 | 10.2 | 0.1 | 12.6 | 0.5 | 49.3 | 91.1*
Nc1ncnc2c1ncn2CCN1CCOCC1 | 5.8 | 0.1 | 2.8 | 0.5 | 48.0 | 90.0*
COc1cccc(CNC(=O)C2(C)Oc3ccccc3NC2=O)c1 (configuration not stated) | 2.0 | 0.3 | 0.0 | 0.1 | 91.6* | 72.0*
COc1c(Cl)cc(-c2noc(C)c2C(=O)NCc2ccccc2)cc1Cl | 10.2 | 0.8 | -1.3 | 1.3 | -26.9 | 22.3
COc1ccc(CCNC(=O)c2cc3ccccn3n2)c(OC)c1OC | 10.7 | 0.2 | -2.9 | 0.8 | 17.3 | 75.4*
Cc1cccc(NC(=O)COc2ccc3oc4c(c3c2)CCCC4)n1 | 17.8 | 0.5 | -6.2 | 0.1 | 85.3* | 51.3*
Cn1c(N/N=C/c2ccccc2)nc2sc3c(c2c1=O)CCC3 | 7.8 | 1.1 | -3.1 | 1 | -2.6 | -14.1
O=C1OCC(CO)(CO)N=C1NNc1cc(Cl)ccc1Cl | 14.3 | 0.2 | 0.0 | 0.4 | 56.5* | 76.7*
O=C1OC(Oc2ccccc2)(c2ccccc2)c2ccccc21 (configuration not stated) | 32.4* | 0.6 | 2.1 | 0.5 | 54.4* | 44.3

Screening results (PubChem)
